From PubChem BioAssay (Tox21)
Inconclusive results are not listed. Entries that show only a call come without a potency. Calls of active or inactive are those of the source. Calls come from the whole dose curve; as a rule, active = well fitted cell-killing curve with a large enough effect in the repeat runs; inconclusive = weak or mixed curves, or effect the other way; inactive = no such curve, though single readings can be large or run the other way.

Assay: qHTS assay to identify small molecule antagonists of the peroxisome proliferator-activated receptor gamma (PPARg) signaling pathway - cell viability counter screen (AID 743194); note: nearly all actives have a fitted effect of over 55% in size
Conditions: PPARg-bla HEK293H viability, CellTiter-Glo luminescence, 17 h, co-treated with 50 nM rosiglitazone; series mostly up to 62.6 µM
Excerpt: U.S. Tox21 Program National Center for Advancing Translational Sciences [NCATS] NIH Chemical Genomics Center [NCGC] U.S. Environmental Protection Agency [EPA] National Institutes of Environmental Health Sciences [NIEHS] National Toxicology Program [NTP] U.S. Food and Drug Administration [FDA] Tox21 Assay Overview: The peroxisome proliferator-activated receptors (PPARs) are lipid-activated transcription factors of the nuclear receptor superfamily with three distinct subtypes namely PPAR alpha, PPAR delta (also called PPAR beta) and PPAR gamma (PPARg). All these subtypes heterodimerize with Retinoid X receptor (RXR) and these heterodimers regulate transcription of various genes. PPAR-gamma receptor (glitazone receptor) is involved in the regulation of glucose and lipid metabolism. To identify the compounds that activate PPAR-gamma signaling, GeneBLAzer PPAR gamma UAS-bla HEK293H cell line (Invitrogen, Carlsbad, CA, USA) containing a beta-lactamase reporter gene under the control of an Upstream Activator Sequence (UAS) was used to screen the Tox21 compound library. The cytotoxicity of the Tox21 compound library against the PPARg-bla cell line was tested in parallel by measuring the cell viability using CellTiter-Glo assay in the same wells.
Tox21 Assay Protocol Summary: PPARg-bla cells were dispensed at 3000 cells/5uL/well in 1536-well black wall/clear bottom plates using a Multidrop Combi (Thermo Fisher Scientific, Waltham, MA) dispenser. After the assay plates were incubated at 37 C and 5% CO2 for 5 h, 23 nL of compounds dissolved in DMSO, positive controls or DMSO only was transferred to the assay plate by a Pintool station (Kalypsys, San Diego, CA), followed by addition of 1ul Rosiglitazone (50 nM, final concentration in the wells). The assay plates were incubated at 37 C for 17 h, and then 1 uL of LiveBLAzerTM B/G FRET substrate was added using a Bioraptr Flying Reagent Dispenser (FRD) workstation (Beckman Coulter, Indianapolis, IN, USA). The assay plates were incubated at room temperature for 1 h and fluorescence intensity was measured by an Envision plate reader (PerkinElmer, Shelton, CT). For cell viability readout that measures cytotoxicity, 4 ul/well of CellTiter-Glo reagent was added into the assay plates using a Flying Reagent Dispenser. After 30 min incubation at room temperature, the luminescence intensity in the plates was measured using a ViewLux plate reader (PerkinElmer).
Potency is the fitted concentration of half-maximal effect.

| Compound | Potency |
| --- | --- |
| CCCCCCCCN | inactive |
| NNC(=O)CP(=O)(c1ccccc1)c1ccccc1 | inactive |
| Cc1cc2c(OCC(CNC(C)(C)C)OC(=O)c3ccccc3)cccc2[nH]1 (stereo not given) | inactive |
| COc1cc(C(=O)NC2CCN(C)CC2)ccc1Nc1ncc2c(n1)N(C1CCCC1)CC(F)(F)C(=O)N2C | 50.4 µM (active) |
| C=CCc1ccccc1OCC(O)CNC(C)C (stereo not given) | inactive |
| CCCCC(CC)COP(=O)(O)O (stereo not given) | inactive |
| Cc1ccc(C(C)(C)O)cc1 | inactive |
| CC1(C)[C@@H](OC(=O)CCC(=O)O)CC[C@]2(C)[C@H]3C(=O)C=C4[C@@H]5C[C@@](C)(C(=O)O)CC[C@]5(C)CC[C@@]4(C)[C@]3(C)CC[C@@H]12 | inactive |
| NC(=O)c1ccncc1 | inactive |
| CCCCCCCCCI | inactive |
| CCOc1ccccc1O[C@H](c1ccccc1)[C@H]1CNCCO1 | inactive |
| c1ccc2c(c1)CCc1ccccc1N2 | inactive |
| Cc1cccc(N(C)C(=S)Oc2ccc3c(c2)CCC3)c1 | inactive |
| CC=C(Cl)Cl | inactive |
| C=C(C)CCCC(C)CCO (stereo not given) | inactive |
| CS(=O)(=O)c1ccc(-c2cn3ccccc3n2)cc1 | inactive |
| CN1C(C(=O)Nc2ccccn2)=C(O)c2sccc2S1(=O)=O | inactive |
| CCC1NC(=O)c2cc(S(N)(=O)=O)c(Cl)cc2N1 (stereo not given) | inactive |
| O=C1Cc2cc(Cl)ccc2N1 | inactive |
| Nc1ncnc2c1ncn2[C@H]1CC[C@@H](CO)O1 | inactive |

| Compound | Potency |
| --- | --- |
| CCCCN1CCCC1C(=O)Nc1c(C)cc(C)cc1C (stereo not given) | inactive |
| N#CCc1ccc(Cl)cc1Cl | inactive |
| O=C1c2ccccc2C(=O)C1c1nc2ccccc2c(Br)c1O | inactive |
| CCOC(=O)OC(C)OC(=O)[C@@H]1N2C(=O)[C@@H](NC(=O)[C@H](N)c3ccccc3)[C@H]2SC1(C)C (stereo not given in full) | inactive |
| O=C1NCCN1CCO | inactive |
| CC(=O)Nc1cc(S(=O)(=O)O)cc2cc(S(=O)(=O)O)c(N=Nc3ccccc3)c(O)c12 | inactive |
| O=Cc1c2ccccc2c(Cl)c2ccccc12 | inactive |
| CC(C)(c1ccccc1)c1ccccc1 | inactive |
| CCOC(=O)/C=C/C(=O)OCC | inactive |
| CCOC(=O)c1ccc(O)c(O)c1 | inactive |
| CCC(C)(C)OC | inactive |
| COC(=O)CCS | inactive |
| COC(=O)C1=C(C)NC(C)=C(C(=O)O[C@@H]2CCCN(Cc3ccccc3)C2)[C@@H]1c1cccc([N+](=O)[O-])c1 | inactive |
| CCOc1cccc(-n2cc(C(=O)N3CCN(c4cc(C(=O)O)c5ccccc5c4)CC3)nc2-c2ccc(C)cc2)c1 | 18.6 µM (active) |
| CN1C(=O)N(c2ccccc2Br)Cc2cnc(Nc3ccc4c(c3)OCC(CO)O4)nc21 (stereo not given) | 49 µM (active) |
| O=C(OC(=O)c1ccccc1)c1ccccc1 | inactive |
| O=C(Cn1ccnc1[N+](=O)[O-])NCCO | inactive |
| CC(=O)c1ccc([N+](=O)[O-])cc1 | inactive |
| CC(CCC(=O)O)C(=O)O (stereo not given) | inactive |
| O=c1c(O)c(-c2ccc(O)cc2)oc2cc(O)cc(O)c12 | inactive |
